Our source for the outcome and AC50 values is PubChem BioAssay (EPA / NIEHS).

A short description of test [1]: ATG_NFI_CIS: Attagene CIS-FACTORIAL HepG2 Assay for human Nuclear Factor I (NFI) (AID 2282989). The settings on record: HepG2 cis-regulatory reporter, NFI response element transcription; actives raise or lower the signal. The method, boiled down: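 HepG2 cells transiently transfected with cis-element-driven multiplexed reporter transcription units, dosed for 24 h. Reporter mRNA quantified by RT-PCR, fluorescent labelling, HpaI digestion and capillary electrophoresis; bidirectional fit versus DMSO baseline.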

Test [2] addresses Myc proto-oncogene protein (Homo sapiens) (UniProt P01106). Nature of the test: ATG_Myc_CIS: Attagene CIS-FACTORIAL HepG2 Assay for human Myelocytomatosis (Myc) Proto-Oncogene Transcription Factor (AID 2282990). The note with it: HepG2, Attagene cis-reporter transcription factor activity; actives raise or lower the signal. In short, it runs like this: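 Read-out: fluorescent reporter mRNA fragments resolved by capillary electrophoresis after RT-PCR. Human HepG2 liver cells carried transfected cis-element reporter units and were dosed for 24 h. Gain or loss of signal fitted relative to DMSO baseline.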

The nature of test [3]: ATG_NF_kB_CIS: Attagene CIS-FACTORIAL HepG2 Assay for human Nuclear Factor Kappa B (NF-kB) (AID 2282991). The note with it: HepG2 Attagene cis-factorial NF-kB reporter mRNA; actives raise or lower the signal. The method, boiled down:
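DMSO served as negative control and baseline for bidirectional curve fitting. Transiently transfected HepG2 cells were dosed for 24 h, then reporter transcripts were measured by RT-PCR with capillary electrophoresis detection.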

Test [4] is described as follows: ATG_Oct_MLP_CIS: Attagene CIS-FACTORIAL HepG2 Assay for human Octamer-Binding Transcription Factor (Oct) (AID 2282993). The note with it: HepG2 Attagene cis-factorial Oct reporter, mRNA; actives raise or lower the signal. The method, boiled down:
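HepG2 cells transiently transfected with cis-promoter-driven multiplexed reporter transcription units, dosed for 24 h. Reporter mRNA quantified by RT-PCR, fluorescent labelling, HpaI digestion and capillary electrophoresis; bidirectional fits versus DMSO baseline.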

Test [5] addresses Cellular tumor antigen p53 (Homo sapiens) (UniProt P04637). Nature of the test: ATG_p53_CIS: Attagene CIS-FACTORIAL HepG2 Assay for human p53 Transcription Factor (AID 2282994). The settings on record: HepG2 p53 cis-element reporter, Attagene mRNA; actives raise or lower the signal. In short, it runs like this:
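Endogenous p53 activity read in transiently transfected HepG2 from a cis-element-driven reporter transcript after 24 h exposure. RNA reverse-transcribed, PCR-amplified, fluorescently labelled and sized by capillary electrophoresis; gain or loss fitted against DMSO baseline.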

A short description of test [6]: BSK_3C_TissueFactor: BioMAP Diversity Plus: 3C Assay for Tissue Factor Biomarker Activity (AID 2282997). The settings on record: BioMAP 3C HUVEC, tissue factor biomarker readout; actives raise or lower the signal. The method, boiled down: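 Tissue Factor measured by ELISA, 24 h after treatment of primary HUVEC in the BioMAP 3C setting.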
Test [7] in a line: BSK_3C_uPAR: BioMAP Diversity Plus: 3C Assay for Urokinase-type plasminogen activator receptor (uPAR) Biomarker Activity (AID 2282998). The settings on record: BioMAP 3C HUVEC, uPAR biomarker ELISA; actives raise or lower the signal. The method, boiled down: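 Human umbilical vein endothelial primary cells were exposed to test chemical for 24 h. Cell-surface uPAR was then quantified by ELISA, and responses were fitted bidirectionally against DMSO as negative control and baseline.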

The nature of test [8]: BSK_3C_VCAM1: BioMAP Diversity Plus: 3C Assay for Vascular cell adhesion molecule 1 (VCAM1) Biomarker Activity (AID 2282999). The settings on record: BioMAP 3C HUVEC, VCAM1 ELISA, cytokine-stimulated; actives raise or lower the signal. The method, boiled down:
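HUVEC primary cells, 24 h compound exposure; VCAM-1 by ELISA; gain/loss of signal fitted bidirectionally vs DMSO baseline.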

The nature of test [9]: BSK_4H_Eotaxin3: BioMAP Diversity Plus: 4H Assay for Eotaxin 3 Biomarker Activity (AID 2283000).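 On outcome: CCL26 protein level quantified by ELISA in parallel with SRB cytotoxicity check.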 The settings on record: primary human endothelial cells (HUVEC); actives raise or lower the signal. In short, it runs like this: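 Eotaxin-3 (CCL26) levels were measured by ELISA in HUVEC primary cultures 24 h post-dosing. Gain or loss of signal was fitted in both directions, with DMSO serving as baseline and negative control.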

Read-out in test [10]: Intercellular Adhesion Molecule 1 (ICAM1), ICAM1 (gene 3383)
The experiment in a line: BSK_3C_ICAM1: BioMAP Diversity Plus: 3C Assay for Intercellular Adhesion Molecule 1 (ICAM1) Biomarker Activity (AID 2283003). The settings on record: primary human endothelial cells (HUVEC); actives raise or lower the signal. In short, it runs like this:
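ELISA readout of ICAM1 in human umbilical vein endothelial cells in the 3C system, taken 24 h post-dose. Gain or loss of signal versus DMSO was fitted in both directions, with SRB total-protein staining run in parallel.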

The nature of test [11]: BSK_3C_Proliferation: Cell Proliferation Assessment in the BioMAP Diversity Plus: 3C Assay (AID 2283006).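 On AC50: potency may reflect either rise or fall in cell number versus DMSO.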 The settings on record: primary human endothelial cells (HUVEC). In short, it runs like this:
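Proliferation as total protein: sulforhodamine B (0.1%) stain of TCA-fixed subconfluent human umbilical vein endothelial cells, absorbance 560 nm, 48 h after dosing. Activity fitted in both directions against DMSO baseline.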

Test [12] deals with Peroxisome proliferator-activated receptor gamma (Homo sapiens) (UniProt P37231). Nature of the test: ATG_PPARg_TRANS: Attagene TRANS-FACTORIAL HepG2 Assay for human Peroxisome Proliferator-activated Receptor-gamma (PPARg) (AID 2283007; active means hit-call score of the fitted dose curve at least 0.9, where 1 is the maximum). In short, it runs like this:
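Chimeric NR-Gal4 transactivation is measured in transiently transfected HepG2 cells by reporter mRNA induction at 24 h. Detection uses RT-PCR with fluorescent labelling and capillary electrophoresis; DMSO defines baseline.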

In test [13] the target is Nuclear receptor subfamily 1 group I member 2 (Homo sapiens) (UniProt O75469). Nature of the test: ATG_PXR_TRANS: Attagene TRANS-FACTORIAL HepG2 Assay for human Pregnane X Receptor (PXR) (AID 2283008; active means hit-call score of the fitted dose curve at least 0.9, where 1 is the maximum). In short, it runs like this: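 Transactivation by exogenous PXR–GAL4 fusion measured as reporter transcript induction after 24 h compound treatment of transfected human HepG2 cells. Read-out via RT-PCR and capillary electrophoresis of labelled fragments, fitted upward relative to DMSO.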

For test [14], the target named is Retinoic acid receptor alpha (Homo sapiens) (UniProt P10276). Nature of the test: ATG_RARa_TRANS: Attagene TRANS-FACTORIAL HepG2 Assay for human Retinoic Acid Receptor alpha (RARa) (AID 2283005; active means hit-call score of the fitted dose curve at least 0.9, where 1 is the maximum). The method, boiled down: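 HepG2 transiently transfected with multiplex GAL4-UAS reporter units including a human RARa–GAL4 chimera; 24 h compound exposure. Reporter mRNA quantified by RT-PCR, 6-FAM labeling and capillary electrophoresis; gain of signal versus DMSO.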

Test [15] addresses human Retinoic Acid Receptor gamma (RARg), RARG (gene 5916) (UniProt P13631). The experiment in a line: ATG_RARg_TRANS: Attagene TRANS-FACTORIAL HepG2 Assay for human Retinoic Acid Receptor gamma (RARg) (AID 2283009; active means hit-call score of the fitted dose curve at least 0.9, where 1 is the maximum). The method, boiled down:
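Transactivation of exogenous RARg-Gal4 fusion measured as reporter transcript induction after 24 h in transfected HepG2 cells. RNA reverse-transcribed, amplified, fluorescently labeled and resolved by capillary electrophoresis; increase relative to DMSO.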

The target of test [16] is human Peroxisome Proliferator-activated Receptor delta (PPARd), PPARD (gene 5467) (UniProt Q03181). The experiment in a line: ATG_PPARd_TRANS: Attagene TRANS-FACTORIAL HepG2 Assay for human Peroxisome Proliferator-activated Receptor delta (PPARd) (AID 2283002; active means hit-call score of the fitted dose curve at least 0.9, where 1 is the maximum). In short, it runs like this:
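Read-out: reporter mRNA induction, quantified by fluorescent RT-PCR products resolved by capillary electrophoresis. Human HepG2 liver cells carried transiently transfected Gal4-UAS reporter constructs with chimeric NR-Gal4 fusions. Cells were dosed for 24 h; DMSO served as baseline.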

For test [17], the target named is human Retinoic Acid Receptor beta (RARb), RARB (gene 5915) (UniProt P10826). The experiment in a line: ATG_RARb_TRANS: Attagene TRANS-FACTORIAL HepG2 Assay for human Retinoic Acid Receptor beta (AID 2283004; active means hit-call score of the fitted dose curve at least 0.9, where 1 is the maximum). The method, boiled down:
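HepG2 cells were transiently transfected with GAL4-UAS reporter units that report activity of exogenous chimeric NR-Gal4 proteins, then exposed to compound for 24 h. Reporter mRNA was quantified by RT-PCR with capillary electrophoresis fluorescence, as gain of signal over DMSO.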

The target of test [18] is human Peroxisome Proliferator-activated Receptor alpha (PPARa), PPARA (gene 5465) (UniProt Q07869). The experiment in a line: ATG_PPARa_TRANS: Attagene TRANS-FACTORIAL HepG2 Assay for human Peroxisome Proliferator-activated Receptor alpha (PPARa) (AID 2283001; active means hit-call score of the fitted dose curve at least 0.9, where 1 is the maximum). In short, it runs like this:
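HepG2, transient MRTU transfection, 24 h treatment. RT-PCR → FAM labelling → capillary electrophoresis. Fit vs DMSO, positive direction.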

For test [19], the target named is human RAR-related Orphan Receptor beta (RORb), RORB (gene 6096) (UniProt Q92753). The experiment in a line: ATG_RORb_TRANS: Attagene TRANS-FACTORIAL HepG2 Assay for human RAR-related Orphan Receptor beta (RORb) (AID 2283010; active means hit-call score of the fitted dose curve at least 0.9, where 1 is the maximum). In short, it runs like this:
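Read-out is reporter mRNA induction, quantified by RT-PCR with fluorescent capillary electrophoresis, 24 h post-dose in transiently transfected HepG2 expressing exogenous NR-Gal4 chimera. Activity fitted upward versus DMSO.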

Records with an inconclusive call do not appear. Activity calls are given as the source filed them. How the source made its calls, unless noted: active means hit-call score of the fitted dose curve at least 0.9, where 1 is the maximum; inactive means score below 0.9.

Sequence of Myc proto-oncogene protein (Homo sapiens) (P01106 whole entry, looked up, the tested form may be a part): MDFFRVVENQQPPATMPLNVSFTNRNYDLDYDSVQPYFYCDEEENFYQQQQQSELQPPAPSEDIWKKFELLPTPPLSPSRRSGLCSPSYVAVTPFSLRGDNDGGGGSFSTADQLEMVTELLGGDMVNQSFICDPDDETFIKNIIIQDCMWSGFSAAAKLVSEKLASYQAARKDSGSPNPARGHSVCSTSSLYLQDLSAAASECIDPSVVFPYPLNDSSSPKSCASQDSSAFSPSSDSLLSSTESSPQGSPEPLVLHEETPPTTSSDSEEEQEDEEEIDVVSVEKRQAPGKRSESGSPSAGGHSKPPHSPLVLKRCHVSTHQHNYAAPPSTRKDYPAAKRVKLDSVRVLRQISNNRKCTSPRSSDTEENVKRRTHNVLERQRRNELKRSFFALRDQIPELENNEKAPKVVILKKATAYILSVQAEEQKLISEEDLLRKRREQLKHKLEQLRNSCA
Sequence of Nuclear receptor subfamily 1 group I member 2 (Homo sapiens) (O75469 whole entry, looked up, the tested form may be a part): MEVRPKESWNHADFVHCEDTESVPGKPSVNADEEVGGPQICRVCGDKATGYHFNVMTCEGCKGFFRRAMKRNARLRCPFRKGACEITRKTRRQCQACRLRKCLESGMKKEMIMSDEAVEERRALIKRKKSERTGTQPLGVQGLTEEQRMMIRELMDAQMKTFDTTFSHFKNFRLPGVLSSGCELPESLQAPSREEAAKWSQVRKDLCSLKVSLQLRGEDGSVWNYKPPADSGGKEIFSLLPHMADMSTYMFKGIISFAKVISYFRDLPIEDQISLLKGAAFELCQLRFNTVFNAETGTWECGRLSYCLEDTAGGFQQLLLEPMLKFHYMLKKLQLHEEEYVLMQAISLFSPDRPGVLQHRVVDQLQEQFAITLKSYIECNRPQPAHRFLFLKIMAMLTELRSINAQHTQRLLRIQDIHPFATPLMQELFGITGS
Sequence of Peroxisome proliferator-activated receptor gamma (Homo sapiens) (P37231 whole entry, looked up, the tested form may be a part): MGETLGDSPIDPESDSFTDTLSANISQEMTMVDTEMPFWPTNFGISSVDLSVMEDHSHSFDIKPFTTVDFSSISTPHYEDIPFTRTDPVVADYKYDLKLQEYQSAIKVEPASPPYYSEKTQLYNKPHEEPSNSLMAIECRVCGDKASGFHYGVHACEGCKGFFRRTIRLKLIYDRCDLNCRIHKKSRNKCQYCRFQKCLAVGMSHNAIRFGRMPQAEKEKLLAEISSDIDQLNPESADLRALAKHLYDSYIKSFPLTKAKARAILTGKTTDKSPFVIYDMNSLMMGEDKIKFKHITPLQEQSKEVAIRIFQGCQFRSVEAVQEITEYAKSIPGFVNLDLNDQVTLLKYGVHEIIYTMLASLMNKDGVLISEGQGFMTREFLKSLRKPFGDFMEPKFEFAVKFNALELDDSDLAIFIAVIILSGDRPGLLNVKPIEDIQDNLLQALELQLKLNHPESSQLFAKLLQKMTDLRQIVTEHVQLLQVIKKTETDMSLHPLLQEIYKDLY
Sequence of Cellular tumor antigen p53 (Homo sapiens) (P04637 whole entry, looked up): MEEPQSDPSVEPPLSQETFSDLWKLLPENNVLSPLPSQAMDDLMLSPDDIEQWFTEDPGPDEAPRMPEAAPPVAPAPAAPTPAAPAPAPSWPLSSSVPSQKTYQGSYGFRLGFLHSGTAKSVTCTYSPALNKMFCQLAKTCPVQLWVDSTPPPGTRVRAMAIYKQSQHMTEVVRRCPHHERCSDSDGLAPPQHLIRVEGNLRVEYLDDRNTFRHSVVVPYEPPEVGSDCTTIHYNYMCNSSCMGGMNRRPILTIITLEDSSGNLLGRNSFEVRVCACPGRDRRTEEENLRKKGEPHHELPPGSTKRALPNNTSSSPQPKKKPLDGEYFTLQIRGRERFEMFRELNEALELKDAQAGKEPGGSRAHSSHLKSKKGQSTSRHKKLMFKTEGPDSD
Sequence of human Retinoic Acid Receptor beta (RARb), RARB (gene 5915) (P10826 whole entry, looked up, the tested form may be a part): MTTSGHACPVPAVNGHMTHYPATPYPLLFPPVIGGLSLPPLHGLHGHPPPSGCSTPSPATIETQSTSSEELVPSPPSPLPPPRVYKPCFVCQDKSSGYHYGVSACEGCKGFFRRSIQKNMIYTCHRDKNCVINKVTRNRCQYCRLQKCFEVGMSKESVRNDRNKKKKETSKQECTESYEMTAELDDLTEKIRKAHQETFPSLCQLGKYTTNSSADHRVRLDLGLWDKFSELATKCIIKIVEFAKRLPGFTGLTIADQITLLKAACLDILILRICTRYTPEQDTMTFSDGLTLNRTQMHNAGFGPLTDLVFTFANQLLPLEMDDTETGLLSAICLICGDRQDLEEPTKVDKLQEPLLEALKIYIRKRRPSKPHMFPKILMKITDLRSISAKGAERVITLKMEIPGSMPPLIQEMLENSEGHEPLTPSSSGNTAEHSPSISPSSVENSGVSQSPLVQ
Sequence of human RAR-related Orphan Receptor beta (RORb), RORB (gene 6096) (Q92753 whole entry, looked up, the tested form may be a part): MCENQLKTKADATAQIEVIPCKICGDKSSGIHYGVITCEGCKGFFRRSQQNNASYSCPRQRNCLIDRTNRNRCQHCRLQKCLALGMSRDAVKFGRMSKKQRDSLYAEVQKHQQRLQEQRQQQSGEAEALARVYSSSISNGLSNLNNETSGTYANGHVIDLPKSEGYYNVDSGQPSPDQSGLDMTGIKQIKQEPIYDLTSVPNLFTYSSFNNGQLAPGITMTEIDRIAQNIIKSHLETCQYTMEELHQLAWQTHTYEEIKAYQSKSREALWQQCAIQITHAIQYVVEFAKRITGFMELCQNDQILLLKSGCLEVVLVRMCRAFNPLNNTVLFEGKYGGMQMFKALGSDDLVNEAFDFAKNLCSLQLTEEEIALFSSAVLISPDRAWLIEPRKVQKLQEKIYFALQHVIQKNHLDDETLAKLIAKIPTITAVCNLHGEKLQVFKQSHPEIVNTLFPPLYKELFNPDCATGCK
Sequence of human Retinoic Acid Receptor gamma (RARg), RARG (gene 5916) (P13631 whole entry, looked up, the tested form may be a part): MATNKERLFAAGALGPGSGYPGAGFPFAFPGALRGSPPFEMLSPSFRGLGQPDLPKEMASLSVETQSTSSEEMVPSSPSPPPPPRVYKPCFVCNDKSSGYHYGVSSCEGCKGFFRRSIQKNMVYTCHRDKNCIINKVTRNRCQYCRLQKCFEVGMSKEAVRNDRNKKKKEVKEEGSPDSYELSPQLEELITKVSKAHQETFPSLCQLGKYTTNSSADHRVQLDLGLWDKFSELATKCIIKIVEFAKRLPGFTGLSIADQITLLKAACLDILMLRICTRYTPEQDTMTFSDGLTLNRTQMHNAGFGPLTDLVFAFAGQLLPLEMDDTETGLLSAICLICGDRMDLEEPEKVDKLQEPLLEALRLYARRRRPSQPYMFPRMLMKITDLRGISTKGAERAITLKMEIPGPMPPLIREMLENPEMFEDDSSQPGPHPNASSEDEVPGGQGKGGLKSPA
Sequence of human Peroxisome Proliferator-activated Receptor delta (PPARd), PPARD (gene 5467) (Q03181 whole entry, looked up, the tested form may be a part): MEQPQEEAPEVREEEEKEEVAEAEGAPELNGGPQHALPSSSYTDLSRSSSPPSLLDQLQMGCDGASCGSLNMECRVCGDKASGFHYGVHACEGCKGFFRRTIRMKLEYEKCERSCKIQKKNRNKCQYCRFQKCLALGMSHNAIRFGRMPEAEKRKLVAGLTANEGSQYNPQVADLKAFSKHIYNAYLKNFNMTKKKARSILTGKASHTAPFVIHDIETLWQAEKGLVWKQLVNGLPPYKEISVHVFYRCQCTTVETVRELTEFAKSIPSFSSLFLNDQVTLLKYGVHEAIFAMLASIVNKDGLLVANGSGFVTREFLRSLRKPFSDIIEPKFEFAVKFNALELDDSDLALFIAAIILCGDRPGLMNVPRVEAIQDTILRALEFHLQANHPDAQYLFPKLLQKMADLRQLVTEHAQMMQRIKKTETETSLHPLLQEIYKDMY
Sequence of human Peroxisome Proliferator-activated Receptor alpha (PPARa), PPARA (gene 5465) (Q07869 whole entry, looked up): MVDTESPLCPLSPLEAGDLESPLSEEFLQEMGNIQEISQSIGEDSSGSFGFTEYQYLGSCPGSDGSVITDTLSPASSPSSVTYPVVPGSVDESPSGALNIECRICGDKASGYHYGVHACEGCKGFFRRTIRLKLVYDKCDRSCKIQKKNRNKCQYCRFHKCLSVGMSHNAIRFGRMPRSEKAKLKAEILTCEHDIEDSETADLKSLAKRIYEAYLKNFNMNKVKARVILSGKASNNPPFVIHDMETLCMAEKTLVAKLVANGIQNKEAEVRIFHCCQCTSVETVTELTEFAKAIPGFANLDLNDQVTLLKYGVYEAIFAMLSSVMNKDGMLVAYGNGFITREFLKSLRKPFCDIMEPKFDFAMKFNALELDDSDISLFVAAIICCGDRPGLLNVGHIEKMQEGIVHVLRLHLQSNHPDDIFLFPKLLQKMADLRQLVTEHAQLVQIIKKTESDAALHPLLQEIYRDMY
Sequence of Retinoic acid receptor alpha (Homo sapiens) (P10276 whole entry, looked up, the tested form may be a part): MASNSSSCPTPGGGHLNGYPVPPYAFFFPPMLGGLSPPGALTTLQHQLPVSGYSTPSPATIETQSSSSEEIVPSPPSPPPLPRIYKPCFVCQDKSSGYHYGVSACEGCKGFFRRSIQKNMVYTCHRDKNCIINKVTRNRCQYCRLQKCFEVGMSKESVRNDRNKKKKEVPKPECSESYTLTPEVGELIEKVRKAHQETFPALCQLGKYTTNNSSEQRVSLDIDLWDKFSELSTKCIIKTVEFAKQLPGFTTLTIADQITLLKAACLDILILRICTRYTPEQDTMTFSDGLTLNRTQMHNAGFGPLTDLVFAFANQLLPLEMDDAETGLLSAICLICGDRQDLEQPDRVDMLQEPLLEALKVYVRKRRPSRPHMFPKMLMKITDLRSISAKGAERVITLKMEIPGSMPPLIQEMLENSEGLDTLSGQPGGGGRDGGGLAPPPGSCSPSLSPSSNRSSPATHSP

With `CCOC(=O)C(SP(=S)(OC)OC)c1ccccc1` (stereo not given), the outcome in [1], in test [2], in [3], in test [4], in [5] and in test [6] was inactive. Also, the outcome in test [10] was inactive. The AC50 was 20 µM (active) in [7]; 25.8 µM (active) in test [8]; 29.1 µM (active) in test [9]; 14.9 µM (active) in test [11]; 70.8 µM (active) in test [12]; 3.52 µM (active) in test [13].
Regarding `O=C(NC(=O)c1c(F)cccc1F)Nc1cc(Cl)c(F)c(Cl)c1F`, the outcome in test [1], in [2], in test [3], in test [4], in [5] and in [14] was inactive. Besides, the outcome in [12], in test [13] and in test [15] was inactive.
For `CCOP(=O)(OCC)OC(=CCl)c1ccc(Cl)cc1Cl`, the outcome in test [1], in test [2], in [3], in test [4], in test [5] and in test [8] was inactive. Moreover, the molecule was classed as inactive in [16], in test [10] and in test [17]. Moreover, the AC50 in test [6] is 20 µM (active); in [7], 31.5 µM (active); in test [9] it was 30.9 µM (active); in [11], 28.9 µM (active); in test [12], 27.4 µM (active); in test [13] it was 0.62 µM (active).
As for `OCCN(CCO)CCO`, the molecule was classed as inactive in [1], in test [2], in test [3], in [4], in test [6] and in test [7]. For the same molecule, the outcome in [8], in test [9], in [18], in test [10], in test [11] and in [19] was inactive.
For `COc1ccc([N+](=O)[O-])cc1O`, the result in [1], in test [2], in [3], in [4], in test [5] and in [18] was inactive. The molecule was classed as inactive in test [16], in [17], in [12], in test [15] and in [19].
